This is an account of results in PubChem BioAssay.

Each structure is given as a SMILES string.

In one assay the test system is Plasmodium falciparum Sir2 (PF13_0152, Sir2A). Kind of assay: pfSir2 binders on small-molecule microarrays, primary screen, biochemical, small-molecule microarray, 635 nm fluorescence (AID 1098).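 Note: score merges spot fluorescence intensity with its signal-to-noise ratio.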 The settings on record: small-molecule microarray binding, fluorescence 635 nm; higher = more signal.
`O=C(NCc1ccccc1)[C@]1(Cc2ccccc2)N=C(c2ccc(OCCCO)cc2)O[C@@H]1c1ccccc1` displayed a composite z-score of -0.0602.

In turn, `O=C1O[C@@H](c2ccccc2)[C@@H](c2ccccc2)N2[C@@H](c3ccc(O)cc3)[C@]3(C(=O)Nc4ccc(C#CC5(O)CCCCCC5)cc43)[C@@H](C(=O)N3CCN(c4ncccn4)CC3)[C@H]12` displayed a composite z-score of 0.479.

`COCC(=C=CC[C@@H](O)c1ccccc1OCCO)C[C@@H](O)c1ccccn1`: the composite z-score was found to be 0.378.

`C#CCNS(=O)(=O)N(C)C` displayed a composite z-score of 0.365.

`C=CCC(OC(C)=O)[C@@H]1[C@@H](N(Cc2ccc(-c3cccc(C(F)(F)F)c3)o2)C(=O)c2cccc3ccccc23)c2cc(OCCCO)ccc2N1C(=O)c1ccc(-c2ccccc2)cc1` (some centres not stated) displayed a composite z-score of 0.295.

As for `COCCOC(=O)N1C(=O)[C@@]2(c3cc(C#CCC(C(=O)OC)C(=O)OC)ccc31)[C@H](c1ccc(OCCO)cc1)N1[C@H](c3ccccc3)[C@H](c3ccccc3)OC(=O)[C@H]1[C@@H]2C(N)=O`, the composite z-score stood at 1.46.

The compound `CCCC[C@H]1OB(O)C[C@H]2C1=C(COc1ccccc1)Cn1c(=O)n(-c3ccccc3)c(=O)n12` had a composite z-score of 0.918.

Test system in the next assay: not listed separately
The assay is described as follows: small-molecule microarray binders of probe aDKK1, primary screen, biochemical, biotinylated probe, 635/667 nm fluorescence (AID 1099).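 Note: score merges 667nm spot fluorescence with signal to noise across triplicate slides; reference of the scale not given here.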 As to conditions: higher = more signal.
As to `COC(=O)[C@@]1(Cc2ccccc2)[C@H]2c3cc(C(=O)N4CCCC4)n(Cc4ccccc4)c3C[C@H]2CN1C(=O)c1ccccc1`, the composite z-score came out at 0.854.

Consider `CC(C)C[C@@H]1NC(=O)[C@@]23C(=O)N[C@@H](Cc4ccccc4)C2[C@H](C)[C@@]2(C)O[C@H]2C3/C=C/C/C=C\CNC(=O)[C@@H]2CCCN2C1=O` (some centres not stated), for which the composite z-score was -0.277.

`COC(=O)[C@@]1(Cc2ccc(OC)cc2)[C@H]2c3cc(C(=O)N4CCCC4)n(CCF)c3C[C@H]2CN1C(=O)c1ccccc1` showed a composite z-score of 2.71.

The compound `C=C(/C(=C/C[C@@H](OC(=O)c1ccncc1)c1cccc(OCCO)c1)c1cc(C(=O)OC)ccc1OC)C(C)C` registered a composite z-score of -0.17.

`O=C(CS)NCCCCCNC(=O)[C@@H]1C[C@@H]2C(=O)N3CCC[C@H]3C(=O)N2[C@@H]1c1ccc(O)cc1`: the composite z-score stood at 0.233.

In the case of `COc1cccc(C)c1NC(=O)O[C@H]1[C@H](OC(=O)Nc2ccccc2)[C@H](OC(=O)Nc2ccccc2)[C@@H](OC)O[C@@H]1CO`, the composite z-score is 0.245.

Consider `COc1ccc(C#Cc2ccc3c(c2)[C@]2(C(=O)N3)[C@H](C(=O)O)[C@H]3C(=O)O[C@H](c4ccccc4)[C@H](c4ccccc4)N3[C@@H]2c2ccc(OCCO)cc2)cc1`, for which the composite z-score stood at 0.192.

`COc1cc2c(cc1OC)CN(C(=O)[C@@H]1[C@H]3C(=O)O[C@H](c4ccccc4)[C@H](c4ccccc4)N3[C@H](c3ccc(O)cc3)[C@@]13C(=O)Nc1ccc(C#CCNC(N)=O)cc13)CC2`: the composite z-score is -0.053.

`COc1ccc([Si](C)(C)[C@@H]2[C@@H](CCO)O[C@]3(C(=O)N(Cc4cccc(N5C(=O)COc6ccccc65)c4)c4ccccc43)[C@H]2C)cc1` displayed a composite z-score of 0.0985.

Take `Cc1ccc(-c2cccc(=O)o2)cc1`: the composite z-score stood at 0.0694.

In turn, `COC(=O)c1ccc(OC)c(/C=C\CC(CCc2ccccc2)OC(C)=O)c1` (configuration not stated) had a composite z-score of -0.493.

Consider `C=C(C(=O)CC[C@H](OC(=O)c1cccnc1)c1ccc(OCCO)cc1)C(C)C`, for which the composite z-score was -0.175.

The compound `CCCC=C(CCC)[C@@H](NS(=O)(=O)c1cccc2cccnc12)c1ccc(C(=O)OC)cc1` displayed a composite z-score of 2.53.

Turning to `CC(C)CCC[C@@H](C)[C@H]1CC[C@@]2(C)C3=C(CC[C@]12C)[C@@]1(C)CC[C@H](OC(=O)c2ccc(N)cc2)C(C)(C)C1CC3` (some centres not stated), the composite z-score was -0.285.

As to `C[C@H]1ON(c2ccccc2)[C@@H](c2ccccc2)[C@@H]1C(=O)N1C(=O)OC[C@@H]1c1ccccc1`, the composite z-score is -0.138.

`Cc1ccc(S[C@]2(C(=O)O)CC(=O)N(Cc3ccccc3C(F)(F)F)[C@@H]2c2ccc(CO)cc2)cc1` gave a composite z-score of -0.0885.

`C=CCN1C(=O)[C@@]2(O[C@@H](CCO)[C@H]([Si](C)(C)c3ccc(OC)cc3)[C@H]2C)c2cc(NC(=O)[C@H](C)O)ccc21` registered a composite z-score of -0.474.

Turning to `CN1C(=O)C2C=CC(C(O)COCc3ccccc3)N(Nc3ccccc3)C2C1=O` (configuration not stated), the composite z-score was -0.109.

Compound `C=CCC(OC(C)=O)[C@@H]1[C@@H](N(Cc2cc3ccccc3o2)C(=O)Cc2ccc(OC)cc2)c2cc(OCCCO)ccc2N1C(=O)c1ccc(-c2ccccc2)cc1` (some centres not stated) displayed a composite z-score of 0.068.

`CC1CC/C=C\[C@H]2OC34C=CCN(c5ccc(Cl)cc5)C(=O)[C@H]3N(C(CO)C(C)C)C(=O)[C@]4(C)C2C(=O)O1` (some centres not stated) yielded a composite z-score of -0.0977.

Regarding `COCCOC(=O)N1C(=O)[C@@]2(c3cc(C#CC4(O)CCCCCC4)ccc31)[C@H](C(=O)N1CCc3cc(OC)c(OC)cc3C1)[C@H]1C(=O)O[C@H](c3ccccc3)[C@H](c3ccccc3)N1[C@@H]2c1ccccc1OCCO`, the composite z-score stood at 0.836.

Compound `CC(C)C(CO)N1C(=O)[C@@H]2[C@H]3C(=O)OCC=C[C@H]3OC23C=CCN(Cn2nnc4ccccc42)C(=O)[C@@H]13` (some centres not stated) came in with a composite z-score of -0.374.

In the case of `O=C1C2C=CC(C(O)c3ccc(Br)cc3)N(Nc3ccccc3)C2C(=O)N1c1ccccc1` (configuration not stated), the composite z-score was -0.0556.

Consider `CN(C)CCCCNC(=O)[C@H]1C[C@H]2C(=O)N[C@@H](CCCC[N+](C)(C)C)C(=O)N2[C@H]1c1cccc(OCCO)c1`, for which the composite z-score was -0.124.

The compound `O=C1C2C=CC(C(O)c3ccccn3)N(Nc3ccccc3)C2C(=O)N1c1ccccc1` (configuration not stated) showed a composite z-score of 0.264.

With `COC(=O)[C@@]1(Cc2ccc(OC)cc2)[C@H]2c3cc(C(=O)N(C)C)n(CCF)c3C[C@H]2CN1C(=O)c1ccccc1`, the composite z-score stood at 1.23.

In the case of `COC(=O)[C@@]1(Cc2ccccc2N=[N+]=[N-])N=C(c2ccc(OCCCO)cc2)O[C@H]1c1ccccc1`, the composite z-score is 0.0665.

For the compound `C=CCC(OC(C)=O)[C@@H]1[C@@H](N(Cc2cccc3ccccc23)C(=O)c2ccc(C)cc2)c2cc(OCCCO)ccc2N1C(=O)c1ccc2ccccc2c1` (some centres not stated), the composite z-score was -0.259.

`O=C(NCc1ccccc1)[C@]1(Cc2ccccc2)N=C(c2ccc(OCCCO)cc2)O[C@@H]1c1ccccc1` displayed a composite z-score of 0.857.

In turn, `O=C1O[C@@H](c2ccccc2)[C@@H](c2ccccc2)N2[C@@H](c3ccc(O)cc3)[C@]3(C(=O)Nc4ccc(C#CC5(O)CCCCCC5)cc43)[C@@H](C(=O)N3CCN(c4ncccn4)CC3)[C@H]12` registered a composite z-score of -0.125.

Compound `COCC(=C=CC[C@@H](O)c1ccccc1OCCO)C[C@@H](O)c1ccccn1` returned a composite z-score of -0.0661.

`C#CCNS(=O)(=O)N(C)C` displayed a composite z-score of -0.0521.

For the compound `C=CCC(OC(C)=O)[C@@H]1[C@@H](N(Cc2ccc(-c3cccc(C(F)(F)F)c3)o2)C(=O)c2cccc3ccccc23)c2cc(OCCCO)ccc2N1C(=O)c1ccc(-c2ccccc2)cc1` (some centres not stated), the composite z-score is 0.0007.

`COCCOC(=O)N1C(=O)[C@@]2(c3cc(C#CCC(C(=O)OC)C(=O)OC)ccc31)[C@H](c1ccc(OCCO)cc1)N1[C@H](c3ccccc3)[C@H](c3ccccc3)OC(=O)[C@H]1[C@@H]2C(N)=O` displayed a composite z-score of 0.0751.

The compound `CCCC[C@H]1OB(O)C[C@H]2C1=C(COc1ccccc1)Cn1c(=O)n(-c3ccccc3)c(=O)n12` came in with a composite z-score of -0.149.
